# Hit rate of the full screen: of about 310,000 compounds, about 2,200 (0.71%) showed an effect of 50% or more. Effects have a minus sign here. The sample holds strong results, similar compounds and a random draw of the others, so the mix is not that of the screen.
# Molecular target: human ether-à-go-go-related gene (hERG) potassium channel (human, UniProt Q12809)
# Assay: primary screen, population patch clamp on CHO cells stably expressing hERG; higher = less effect of the substance
# Sequence of human ether-à-go-go-related gene (hERG) potassium channel (Q12809 whole entry, looked up): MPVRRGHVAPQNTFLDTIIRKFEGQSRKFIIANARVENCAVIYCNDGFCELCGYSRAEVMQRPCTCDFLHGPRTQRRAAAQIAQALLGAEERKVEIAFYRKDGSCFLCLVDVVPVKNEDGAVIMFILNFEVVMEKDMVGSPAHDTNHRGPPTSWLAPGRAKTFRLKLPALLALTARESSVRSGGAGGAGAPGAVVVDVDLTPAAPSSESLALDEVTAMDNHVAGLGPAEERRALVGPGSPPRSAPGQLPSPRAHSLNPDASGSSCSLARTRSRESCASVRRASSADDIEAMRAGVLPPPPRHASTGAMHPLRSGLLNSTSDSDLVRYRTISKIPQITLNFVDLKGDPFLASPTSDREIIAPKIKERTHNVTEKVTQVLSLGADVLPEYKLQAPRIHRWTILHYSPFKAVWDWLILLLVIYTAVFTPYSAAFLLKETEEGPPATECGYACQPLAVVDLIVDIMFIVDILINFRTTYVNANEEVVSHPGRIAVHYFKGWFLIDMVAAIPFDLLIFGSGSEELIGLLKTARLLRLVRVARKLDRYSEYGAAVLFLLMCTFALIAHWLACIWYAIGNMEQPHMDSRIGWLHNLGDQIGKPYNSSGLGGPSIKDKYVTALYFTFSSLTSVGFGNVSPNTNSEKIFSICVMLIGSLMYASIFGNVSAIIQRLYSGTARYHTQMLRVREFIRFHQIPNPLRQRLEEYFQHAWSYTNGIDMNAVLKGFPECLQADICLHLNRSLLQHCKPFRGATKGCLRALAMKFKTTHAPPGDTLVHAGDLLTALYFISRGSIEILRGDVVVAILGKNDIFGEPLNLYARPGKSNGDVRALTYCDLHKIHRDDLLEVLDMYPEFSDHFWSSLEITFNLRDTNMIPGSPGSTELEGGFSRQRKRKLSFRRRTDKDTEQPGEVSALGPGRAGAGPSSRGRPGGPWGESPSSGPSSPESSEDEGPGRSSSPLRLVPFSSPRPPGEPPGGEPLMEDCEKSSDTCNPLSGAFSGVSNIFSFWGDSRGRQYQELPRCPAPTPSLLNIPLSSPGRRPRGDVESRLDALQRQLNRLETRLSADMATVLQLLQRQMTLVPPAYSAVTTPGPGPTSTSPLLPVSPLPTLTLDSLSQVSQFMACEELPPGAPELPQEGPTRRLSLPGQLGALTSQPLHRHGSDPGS
row,SMILES,"hERG current change (%, negative = inhibition) at 1uM"
1,Cc1cccc(NS(=O)(=O)c2cccs2)c1,10.7%
2,Cc1ccc2[nH]c(=O)c(CN(CCCN(C)C)C(=O)Nc3cccc(Cl)c3)cc2c1,-26.3%
3,COc1ccccc1NC(=O)CN1CCN(CC(=O)Nc2ccc3c(c2)OCO3)CC1,-67.3%
4,Cc1cc(NCc2ccco2)nc(N2CCC(C(=O)NC3CCCCC3)CC2)n1,-63.6%
5,O=C(O)c1ccc(SCc2cnc(Cl)s2)cc1,-79.6%
6,COc1ccc(CN2CCN(Cc3c[nH]c4ccccc34)CC2)cc1.O=C(O)C(=O)O,-27.2%
7,COc1cccc2c3c(c(C)nc12)CCN3c1ccccc1,-8.76%
8,CCCNc1nc(C)cc(-c2cc(C(=O)Nc3ccccc3)on2)n1,6.25%
9,CN1CCN(CCOCCOc2ccc(Br)cc2Cl)CC1.O=C(O)C(=O)O,10.1%
10,Cc1ccc(CN2CCC(c3cc(-c4ccc(Cl)cc4)n[nH]3)CC2)cc1,-78.1%
11,O=C(Nc1ccnn1C1CCN(C2CCOCC2)CC1)c1cccc(F)c1,1.92%
12,CN(C)c1ccc(C(=O)c2ccccc2C(=O)O)c(O)c1,13.2%
13,CCN(CC(=O)NCc1cccs1)C(=O)c1ccc(-c2cccc(C(F)(F)F)c2)o1,-57.4%
14,COc1ccc(C(=O)NC2CCCCCC2)cc1OC1CCN(C(C)=O)CC1,7.33%
15,CC(C)Cn1cc(C(=O)N2CCC3(CC2)OCCO3)c2c3ccccc3n(C)c2c1=O,-1.15%
16,N#Cc1ccccc1OCCCN1CCC(Cc2ccccc2)CC1.O=C(O)C(=O)O,-83%
17,O=C(CC1NCCNC1=O)Nc1cccc([N+](=O)[O-])c1 (stereo not drawn),6.97%
18,CCC(=O)N1CCN(c2ccc(NC(=O)COc3ccc(CC)cc3)cc2)CC1,10.9%
19,CCOc1cccc(-c2nn3c(-c4cc(C)[nH]n4)nnc3s2)c1,-8.21%
20,Cc1cc(C)c(C)c(C(=O)c2ccccc2C(=O)O)c1C,6.64%
21,O=C(NCc1ccccc1)c1cnsn1,7.4%
22,CCOc1ccccc1Nc1nc(N)nc(CN(C)C2CCCCC2)n1,-54.3%

row,SMILES,"hERG current change (%, negative = inhibition) at 1uM"
1,CCNCCC(CCC(C)C)c1ccc2c(c1)OCO2 (stereo not drawn),-64.3%
2,COc1ccc(N2CCN(C(=O)c3ccc4c(=O)n(Cc5ccc6c(c5)OCO6)c(=O)[nH]c4c3)CC2)cc1,25%
3,CCOC(=O)O[C@]1(C(=O)COC(=O)CC)CC[C@H]2[C@@H]3CCC4=CC(=O)C=C[C@]4(C)[C@H]3[C@@H](O)C[C@@]21C,8.4%
4,CC1(C)CC(=O)CC2(C1)NCC(c1ccccc1)c1c2[nH]c2ccccc12.Cl (stereo not drawn),-83.4%
5,Cc1nccc2c1[nH]c1ccccc12,10.2%
6,O=C(Oc1c(-c2ccco2)oc2ccccc2c1=O)c1cccnc1,16.2%
7,C/C(=N\NC(=O)C(O)(c1ccccc1)c1ccccc1)c1ccc(NC(=O)CCCC(=O)O)cc1,11.3%
8,CCOC(=O)C1(CCOc2ccccc2)CCN(Cc2ccc(COC)o2)CC1,-41.9%
9,CCCCn1nnc(NC(=O)c2ccc(-c3ccccc3)cc2)n1,13.7%
10,COc1cc(NC(=O)C2CC(=O)N(Cc3ccco3)C2)cc(OC)c1 (stereo not drawn),2.39%
11,COc1ccc(SC[C@H](CC(C)C)N2CCN(CCc3ccccc3)CCC2=O)cc1,-51.6%
12,Cc1cccc(NC(=O)c2cc([N+](=O)[O-])ccc2N2CCN(C)CC2)c1,-41.2%
13,N=c1c(S(=O)(=O)c2ccc(Cl)cc2)cc2c(=O)n3ccccc3nc2n1Cc1cccnc1,7.26%
14,COc1ccc(C(=O)NCCN2CCN(C(=O)c3ccc(OC)c(OC)c3)CC2)cc1OC,13.2%
15,CC(C)CCC(CCN1CCOCC1)c1ccc2c(c1)OCO2.Cl (stereo not drawn),-76.8%
16,CCOC(=O)C1(Cc2ccccc2)CCN(Cc2cccn2-c2cccnc2)CC1,1.67%
17,CC1CCN(S(=O)(=O)c2ccc3c(c2)c(=O)c(C(=O)NC2CCCC2)cn3C)CC1,9.59%
18,O=C(CN1CCN(C(C(=O)Nc2ccc(F)cc2)c2ccccc2)CC1)NC1CC1 (stereo not drawn),-2.24%
19,Cc1sc2ncn(Cc3ccccc3F)c(=O)c2c1C,1.65%
20,CCCCCCCCCCOC(=O)Cn1c(COc2ccccc2C)[n+](C)c2ccccc21.[Cl-],-18%
21,Cc1cc(OCCCCOc2ccc(S(N)(=O)=O)c(C)c2)ccc1S(N)(=O)=O,12.7%
22,CCOC(=O)N1CCN(CC(=O)Nc2c(C(=O)OC)[nH]c3ccccc23)CC1,7.01%

row,SMILES,"hERG current change (%, negative = inhibition) at 1uM"
1,Cc1cccc([C@@H]2[C@@H]3C(=O)N(Cc4ccccc4)C(=O)[C@@H]3[C@]3(Cc4ccccc4)C(=O)N(c4cccc(F)c4)C(=O)N23)c1,9.13%
2,OCC1(Cc2ccc(Cl)cc2)CCN(Cc2ccccc2F)CC1,-18.4%
3,C#CC1CN(Cc2ccccc2)CC(C#C)N1C.Cl (stereo not drawn),15.1%
4,O=C(CN1CCN(c2ccccc2O)CC1)Nc1ccc([N+](=O)[O-])cc1Br,7.54%
5,Cc1ccc(N/C(N)=N/c2nc(C)cc(N3CCCCC3)n2)c(C)c1,-79%
6,CN1CCN(CC(=O)Nc2ccc([N+](=O)[O-])cc2Br)CC1,-55.8%
7,CC(=O)Oc1ccc(/C(C)=N\N2CCN(Cc3ccc(Cl)cc3)CC2)cc1,-16.4%
8,CS(=O)(=O)c1cccc(-c2nnc(NC(=O)C3=COCCO3)o2)c1,0.983%
9,O=C(Nc1ccc2oc(-c3ccncc3)nc2c1)c1ccccc1F,7.55%
10,CCn1c(=S)sc2c(=O)[nH]c(C)nc21,13.5%
11,Cc1ccc(-n2cccc2/C=C2/C(=N)N3C(=NC2=O)SN=C3S(C)(=O)=O)cc1Cl,11.1%
12,COc1ccc(/C=C2\Oc3cc(OC(=O)N4CCOCC4)ccc3C2=O)cc1,3.7%
13,COc1ccc(NC(=O)CN2CCCCC2)cc1.O=C(O)C(=O)O,10.6%
14,O=C(Nc1ccc2c(c1)OCO2)C1CCN(C(=O)c2ccc(Br)cc2)CC1,-42.3%
15,C=CCn1c(O)c(C(C)=NCCN2CCCCC2)c(=O)[nH]c1=O,8.8%
16,COc1ccc(C(=O)NC(=S)N2CC(C)OC(C)C2)cc1OC (stereo not drawn),7.44%
17,CC(OC(=O)CC1CCCCC1)C(=O)Nc1cccc(C#N)c1 (stereo not drawn),6.92%
18,CCN(CC)S(=O)(=O)c1ccc(NCCCn2ccnc2)c([N+](=O)[O-])c1,-7.58%
19,CCCCn1c(N)c(N(CCOC)C(=O)c2ccc(OCc3c(C)noc3C)cc2)c(=O)[nH]c1=O,19%
20,CCCn1c2ccc(C)cc2c2nnc(SCCN3CCOCC3)nc21,19%
21,O=C(CN1CCN(C(=O)C2CC2)CC1)Nc1cc(C(F)(F)F)cc(C(F)(F)F)c1,-5.9%
22,O=C1CC2(CCN(C(=O)COc3ccccc3)CC2)Oc2ccccc21,-21.4%

row,SMILES,"hERG current change (%, negative = inhibition) at 1uM"
1,CCN(CC)CCNc1nc2c(c(=O)[nH]c(=O)n2C)n1CC(O)COc1ccc(Cl)cc1Cl (stereo not drawn),-66.1%
2,CCN(C(=O)CSc1nc2ccccc2c(=O)n1Cc1ccc(C)cc1)C1CCS(=O)(=O)C1 (stereo not drawn),-71.4%
3,c1ccc2c(NCCCN3CCOCC3)c3ccccc3nc2c1,-54.2%
4,Cl.OC(COCc1ccc2c(c1)OCO2)CN1CCC(Cc2ccccc2)CC1 (stereo not drawn),-79.4%
5,O=C(COC(=O)CCCOc1ccc(Cl)cc1Cl)NCc1ccccc1,1.55%
6,COc1ccc(OC)c(C2C(C(N)=O)=C(C)Nc3nc(CCCO)nn32)c1 (stereo not drawn),15.5%
7,CCN(c1ccc(NC(=O)c2ccc(Cl)nc2)cc1)C(C)C,12.2%
8,C=CCn1c(SCC(=O)N2CCN(c3ccccc3)CC2)nnc1-c1ccco1,4.57%
9,CC(CN1CCC(n2nccc2NC(=O)C2CCCC2)CC1)c1ccccc1 (stereo not drawn),2.95%
10,c1cc2c3c(cccc3c1)C(N1CCCCC1)=N2,-44.8%
11,Cc1nc(S(=O)(=O)c2ccc(Cl)cc2)nc2c1CCC2,0.296%
12,Cc1ccc(S(=O)(=O)N2CCN(c3ccccc3)CC2)cc1C,12.5%
13,CCOC(=O)c1nc(Nc2ccc(C(=O)O)cc2)c2ccccc2n1.Cl,11.2%
14,CCOc1ccc(CCNC(=O)c2cc3sccc3n2CC)cc1OCC,14.1%
15,O=C(c1ccc(-c2ccccc2)c(F)c1)C1CCCN(CCCn2cccn2)C1 (stereo not drawn),-38.6%
16,CN(C)CCCN=Cc1c(O)n(Cc2ccccc2)c(=O)c2ccccc12,-25.5%
17,COc1cccc(C(c2sc3nc(C)nn3c2O)N2CCN(c3ccccc3F)CC2)c1 (stereo not drawn),10%
18,Cc1ccc2occ(/C=C/C(=O)O)c(=O)c2c1,9.03%
19,COc1cc(/C=N/NC(=O)c2ccccc2)ccc1O,-5.66%
20,c1ccc(CN2CCC(Nc3nc(-c4cccs4)nc4ccccc34)CC2)cc1,10.5%
21,O=[N+]([O-])c1ccc(C[n+]2c(-c3ccccc3)cc(-c3ccccc3)cc2-c2ccccc2)cc1.[O-][Cl+3]([O-])([O-])[O-],7.61%
